Assay results as given in the supplement of paper PMC4894684.
Where a name gives a salt, the structure may show the parent alone. ± gives the standard deviation of the averaged measurements.

System: Toxoplasma gondii RH (in HFF)
Assay: parasite growth relative to the screen mean (all compounds = 100%); higher = less inhibition of parasite growth
Settings: 5 µM; 72 h; oxygen 21 %
Outline: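 Confluent human foreskin fibroblasts in 96-well plates received library compounds by pin transfer at 5 µM final, taken from 10 mM DMSO stocks. Within 2 h the cells were infected with RH β-Gal–GFP Toxoplasma at MOI 1:5 and cultured 72 h at 21% O2. A CPRG β-Gal assay read against in-plate standard curves gave parasite number, and growth is stated relative to the screen mean, where all compounds = 100%, averaged across two screens.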

SMILES | parasite growth
COC(=O)[C@H](NC(=O)c1cc(-c2ccccc2)nc2ccccc12)c1ccccc1 | 112.7 ± 0.18%
C#CCN1C(C)=C(C(=O)OC)C(c2cccc([N+](=O)[O-])c2)C(C(=O)OCC)=C1C (stereo not drawn) | 157 ± 2.2%
CC1c2ccccc2CN1CC1=NCCN1 (stereo not drawn) | 131 ± 4.2%
COc1ccc2c(c1OC)C(=O)O[C@@H]2[C@H]1c2c(cc3c(c2OC)OCO3)CCN1C [Noscapine hydrochloride] | 129 ± 27%
CC(C)SC(=N)N [S-Isopropylisothiourea hydrobromide] | 97.1 ± 3.1%
c1ccc2cc(C3=NCCN3)ncc2c1 [BU 226 hydrochloride] | 126 ± 3.6%
CCCCCCNC(=O)Nc1ccc(S(=O)(=O)Nc2ccc(CCNC[C@H](O)COc3ccc(O)cc3)cc2)cc1 | 170 ± 26%
CN(C)CCC1(c2ccc(Cl)cc2)Cc2ccccc2C(=O)O1 (racemic) [(±)-AC 7954 hydrochloride] | 98.7 ± 67%
Clc1cccc(Cl)c1NC1=NCCN1 [Clonidine hydrochloride] | 153 ± 28%
c1cc(CN2CCCCC2)cc(OCCCNc2nc3ccccc3s2)c1 [Zolantidine dimaleate] | 112 ± 4.6%
COc1ccc2cccc(N3CCN(CCNC(=O)c4ccc(F)cc4)CC3)c2c1 | 122 ± 20%
C[N+]1(C)CCC(OC(=O)C(c2ccccc2)c2ccccc2)CC1 | 86.5 ± 39%
O/N=C/c1ccc(-c2ccc(O)c(F)c2)c(Cl)c1O | < 0%
Cc1cc(NC(=O)Nc2ccc(N(C)C)cc2)c2cc(F)cc(F)c2n1 | 159 ± 3.7%
CC1=C(CC(=O)O)c2cc(F)ccc2/C1=C\c1ccc([S+](C)[O-])cc1 (stereo not drawn) [Sulindac] | 183 ± 34%
COc1cccc2c1C(=O)c1c(O)c3c(c(O)c1C2=O)C[C@@](O)(C(=O)CO)C[C@@H]3O[C@H]1C[C@H](N)[C@H](O)[C@H](C)O1 [Doxorubicin hydrochloride] | 18.4 ± 7.7%
CCO/C(O)=C1\C(C)=NC(c2ccccc2)=C(C(=O)OCc2ccc([N+](=O)[O-])cc2)C1C#Cc1ccccc1 (stereo not drawn) | 67.4 ± 16%
COc1cc2ncnc(Nc3ccc(Cl)cc3F)c2cc1OC | 28.9 ± 13%
CN1CCC(=C2c3ccccc3CC(=O)c3sccc32)CC1 [Ketotifen fumarate] | 54.3 ± 14%

SMILES | parasite growth
O=c1cc(-c2ccc(O)cc2)oc2cc(O)cc(O)c12 [Apigenin] | 102 ± 21%
COc1cc2ncn(-c3cc(OCc4ccccc4C(F)(F)F)c(C(N)=O)s3)c2cc1OC | 93.1 ± 20%
Cc1cc(C(=O)O)sc1C(N)C(=O)O (stereo not drawn) | 126 ± 5.2%
Nc1[nH]nc2nc3ccccc3nc12 | 142.8 ± 0.82%
N=C(N)N/N=C/c1c(Cl)cccc1Cl [Guanabenz acetate] | 99.52 ± 0.3%
COC(=O)C1=C(C)NC(C)=C(C(=O)OC(C)C)C1c1cccc2nonc12 (stereo not drawn) [Isradipine] | 43.3 ± 5.6%
O=C1CCc2cc(OCCCCc3nnnn3C3CCCCC3)ccc2N1 [Cilostazol] | 74.6 ± 3.3%
C=CCNC(=O)c1cc([N+](=O)[O-])cc2c(=O)[nH]c(Nc3ccc(Cl)c(Cl)c3)nc12 | 89.6 ± 4.6%
O=C(O)/C=C/c1ccc(Cn2ccnc2)cc1 [Ozagrel hydrochloride] | 119 ± 3.2%
CCCCCCCCCCCC1=C(O)C(=O)C=C(O)C1=O [Embelin] | 122 ± 4.3%
CC(C)[N+]1(C)[C@@H]2CC[C@H]1C[C@@H](OC(=O)C(CO)c1ccccc1)C2 (stereo partly drawn) [Ipratropium bromide] | 76.1 ± 21%
CC[C@H](NC(=O)c1c(C)c(-c2ccccc2)nc2ccccc12)c1ccccc1 | 98.6 ± 3.1%
Cc1ccc(NC2=CC(=O)c3sc(C)nc3C2=O)cc1 [Ryuvidine] | < 0%
O=c1cc(-c2ccccc2)oc2cc(O)c(O)c(O)c12 [Baicalein] | 173 ± 30%
CC1=C(C(=O)OCCN(Cc2ccccc2)c2ccccc2)C(c2cccc([N+](=O)[O-])c2)C(P2(=O)OCC(C)(C)CO2)=C(C)N1 (stereo not drawn) [Efonidipine hydrochloride monoethanolate] | 58 ± 3.9%
COc1ccc(OC)c2c(=S)c3ccccc3[nH]c12 | 171 ± 20%
COC(=O)[C@H]1[C@H]2C[C@H]3c4[nH]c5ccccc5c4CCN3C[C@H]2CC[C@@H]1O [Rauwolscine hydrochloride] | 167 ± 41%
O=C(O)C1CCCN(CCC=C(c2ccccc2)c2ccccc2)C1 (stereo not drawn) | 122 ± 26%
COC(=O)C1=C(C)NC(C)=C([N+](=O)[O-])C1c1ccccc1C(F)(F)F (racemic) | 167 ± 8.8%
